Data published in PubChem BioAssay AID1209 (Sanford-Burnham Center for Chemical Genomics, 2008).
Values joined by “and” are separate entries in the source; they are usually repeats but may differ in a detail not shown here. Identical values can stand only once. About 810 (0.43%) of roughly 190,000 compounds were called active. Cut-off read from the data, not from the text of the source: active = inhibition above about 50%; inactive = the rest. Only a selection was taken, and actives are over-represented in it overall.

The molecules below were run against Mannose-6-phosphate isomerase (Homo sapiens) (UniProt P34949) (assay: inhibitors of human PMI, primary screen, biochemical, fluorescence intensity, coupled assay (AID 1209;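 note: plate controls were DMSO vehicle for no effect and wells lacking substrate for full effect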)). Settings: purified PMI enzyme, at 20 µM, stronger effect = higher value.
Mannose-6-phosphate isomerase (Homo sapiens), sequence (P34949 whole entry, looked up): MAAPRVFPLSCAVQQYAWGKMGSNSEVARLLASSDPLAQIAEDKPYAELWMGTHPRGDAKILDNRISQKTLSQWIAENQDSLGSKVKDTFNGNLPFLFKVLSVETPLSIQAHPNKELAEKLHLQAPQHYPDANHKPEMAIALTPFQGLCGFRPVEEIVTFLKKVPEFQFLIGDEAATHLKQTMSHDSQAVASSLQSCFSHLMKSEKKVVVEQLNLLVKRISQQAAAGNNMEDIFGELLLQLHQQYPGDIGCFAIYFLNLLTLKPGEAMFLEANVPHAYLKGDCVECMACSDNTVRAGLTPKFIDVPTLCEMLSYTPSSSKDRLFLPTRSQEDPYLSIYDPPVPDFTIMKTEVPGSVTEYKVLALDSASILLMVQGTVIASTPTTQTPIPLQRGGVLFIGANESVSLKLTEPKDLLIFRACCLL

inhibition, active:
Cc1cc(C)c(S(=O)(=O)/N=C2/C=C(Sc3ncn[nH]3)C(=O)c3ccccc32)cc1C 98.1%, CCOc1cccc(N2C(=O)CC(N(CCc3ccc(OC)c(OC)c3)C(=O)CC)C2=O)c1 (stereo not given) 57%, O=[N+]([O-])c1ccc(N/N=C/c2ccc(O)c(O)c2O)c(S(=O)(=O)N2CCOCC2)c1 82.3%, CN=c1scc(-c2ccc(F)cc2)n1/N=C/c1ccc(O)c(O)c1 50.4%, C=CCOc1ccc(CNc2ccc3[nH]c(=O)[nH]c3c2)cc1OC 81.1%, C[N+]1=C(/C=C/Nc2ccccc2Cl)C(C)(C)c2ccccc21 78.4%, COc1ccc(C(c2sc3nc(C)nn3c2O)N2CCc3ccccc3C2)cc1 (stereo not given) 72.5%, O=c1[nH]c2cc3c(cc2cc1CN(Cc1cccnc1)C(=S)NCc1ccco1)OCCO3 59.7%, Oc1c(CN2CCOCC2)ccc2ccccc12 50.8%, Nc1cc2nc[nH]c2cc1N 68.3%, Cc1noc(C)c1C(=O)OCC(=O)C12CC3CC(CC(C3)C1)C2 100%, O=C(CSc1nc2c(sc3ccccc32)c(=O)n1CCO)NCC1CCCO1 (stereo not given) 54%, COc1ccc(NS(=O)(=O)c2ccc(N3CCCC3)c(NC(=S)Nc3ccc(SC(F)F)cc3)c2)cc1 59%, COc1ccc(/C=N/NC(=O)c2nn(-c3ccccc3)c(=O)c3c(N)scc23)cc1 60.7%, [O-][N+]1=c2ccc(Nc3ccccc3)cc2=NC12CCCCC2 79.7%, O=c1c(O[C@@H]2O[C@H](CO)[C@@H](O)[C@H](O)[C@H]2O)c(-c2ccc(O)c(O)c2)oc2cc(O)cc(O)c12 62.8%, CCc1cccc(C)c1NC(=S)NCC1CCN(c2ccc(OC)cc2)C1 (stereo not given) 55%, CCOc1cc(CNc2ccc3[nH]c(=O)[nH]c3c2)ccc1OCC(=O)NC(C)(C)C 75%, Cc1snc(SCC(=O)c2ccc(Cl)cc2)c1C#N 56.7%, Clc1nssc1=Nc1ccccc1 57%, OCCCNC(=S)Nc1ccc2nc(-c3ccccn3)c(-c3ccccn3)nc2c1 56.9%, O=[N+]([O-])c1ccc2c(c1)[nH]c(=S)n2-c1ccccc1 58.6%, O=C(CCN1CCN(c2ccccc2F)CC1)c1ccc(Br)cc1 59.8%

inhibition, inactive:
CCOc1cc(CNc2ccc(S(N)(=O)=O)cc2)cc(Cl)c1OC 3%, Cc1ccc(-c2nc(N)sc2C)cc1 -11%, COc1ccc(NS(=O)(=O)c2cc(NC(=O)c3ccc(F)cc3)ccc2OC)cc1 14.1%, S=C(NCCN1CCOCC1)N/N=C/c1ccccc1 2%, COc1cc(C(=O)OCC(=O)Nc2c(F)c(F)c(F)c(F)c2F)cc(OC)c1OC -2.4%, CCn1c(N)c(C(N)=O)sc1=S 18.4%, Cc1ccc(C2=[N+]([O-])C3(CCCCC/C3=N\NC(N)=O)N(O)C2(C)C)o1 (stereo not given) -4.7%, O=C1CCc2cc(S(=O)(=O)N3CCN(c4ccccc4F)CC3)ccc2N1 6%, Cc1csc(NC(=O)CSc2nc3ccccc3c(=O)[nH]2)n1 0.4%, S=C(Nc1cccnc1)Nc1cccc2cnccc12 47.5%, CC1=C(C(N)=O)C(c2cccs2)NC(=S)N1 (stereo not given) -11.8%, CCN=C(NS(=O)(=O)c1ccc(Br)cc1)c1ccc(Cl)cc1 10.4%, CCOc1cc(C2CC(=O)NC(SCC)=C2C#N)ccc1O (stereo not given) 9.3%, COc1ccc(OC)c(N=C(N)N=C(N)N)c1 2.9%, O=C(O)c1cc(-c2ccccc2)n[nH]1 -12%, CC(C)NC(=O)c1onc(CSc2ccc(F)cc2)c1C(=O)O -5.1%, CC(=O)c1ccc(N(C(=O)c2ccco2)C(C(=O)NC2CCCC2)c2ccc(N3CCOCC3)cc2)cc1 (stereo not given) 6.3%, CCOC(=O)N1CCC(NC(=O)CCC(=O)N2CC(C)Oc3ccc(Cl)cc32)CC1 (stereo not given) 19.2%, CCN(CC)S(=O)(=O)c1ccc(NC2c3ccccc3C(=O)N2CCN2CCOCC2)cc1 (stereo not given) 18.5%, COc1ccc(C(=O)Nc2sc3c(c2C#N)CCN(C(C)=O)C3)cc1 5.9%, CCOC(=O)N1CCN(c2cc(N(C)CCO)c([N+](=O)[O-])c3nonc23)CC1 20.8%, COc1ccc(O)c(/C=N/NC(=S)Nc2cccc(S(=O)(=O)N(C)C)c2)c1 -10.9%, COc1ccccc1NS(=O)(=O)c1cc(NC(=O)c2ccc(=O)[nH]c2)ccc1N1CCOCC1 0.7%, CCOc1c(Cl)cc(CNc2ccc(S(N)(=O)=O)cc2)cc1OC -1.5%, C=CCn1c(SC/C=C/c2ccccc2)nnc1-c1sc(N)nc1C 13.7%, CCCCN(CC)c1nc(N)c2c(N)nc(OCC)cc2c1C#N 37.5%, CN(Cc1ccccc1)C(=O)COC(=O)c1ccc(Cl)c(N)c1 9.3%, O=C1CC(c2ccc(O)cc2)Oc2cc(O)cc(O)c21 (stereo not given) 11.5%, CCOC(=O)Cc1csc(NC(=O)c2cc(=O)c3ccccc3o2)n1 -7.8%, C=CCNc1nc(N2CCOCC2)c(C#N)c2c1CN(C)CC2 9.5%, O=C(COc1ccc(C(=O)NCCc2ccccc2)cc1)Nc1ccccc1 9.8%, COc1ccc(/C=N\NC(=O)c2cccc([N+](=O)[O-])c2)cc1Cn1cc([N+](=O)[O-])cn1 10%, CN(C)c1ccc(/C=N/NC(=S)NCc2ccco2)cc1 -8%, COc1ccc(/C=C2\N=C(C)N(c3ccc(C(=O)O)cc3)C2=O)cc1OC -0.2%, COc1ccc(C2CC(=O)N3CN(c4ccccc4F)CSC3=C2C#N)cc1OC (stereo not given) 34.9%, Cc1ccc(-c2nnc(SCC(=O)NC3CCS(=O)(=O)C3)nc2-c2ccc(C)cc2)cc1 (stereo not given) 3.8%, CCOC(=O)C1=C(C)NC(C)=C(C(=O)OC)C1c1cccc([N+](=O)[O-])c1 (stereo not given) 13.5% and 1.6%, O=C(Nn1cnnc1)C1CCCN1S(=O)(=O)c1ccc(F)cc1 (stereo not given) -3.3%, CCCC(=O)N(c1ccc2oc(=O)sc2c1)S(=O)(=O)c1cccs1 3.6%, O=C(CSc1nnnn1-c1cccc2ccccc12)NC(C(=O)O)(c1ccccc1)c1ccccc1 -9.3%, COc1ccc2nc(/N=C\N(C)C)sc2c1 7%, Cn1nnnc1SCc1ccc(C(=O)Nc2ccccc2F)cc1 9%, C=CCNC(=O)/C(=C/c1ccccc1OCC)NC(=O)c1ccccc1 3.5%, CN1CCN(C(=O)c2cc(-c3ccco3)on2)CC1 -0.9%, CCOc1ncccc1C(=O)OCC(=O)c1cc(OC)ccc1OC -1.1%, NS(=O)(=O)c1ccc(CNC(=S)Nc2ccc(F)c(Cl)c2)cc1 17.2%, CN(C)S(=O)(=O)N1CCC(CO)(Cc2cccc(C(F)(F)F)c2)CC1 3%, Cc1ccc(CNC(=O)Cc2csc(Nc3nc(=S)[nH]c4ccccc34)n2)cc1 -1.8%, CSc1ccc(/C=N/n2c(Cc3ccc(Br)cc3)n[nH]c2=S)cc1 14.5%, CC(C)NC(=S)Nc1cccc2cnccc12 -4.7%, COc1ccc(/C=N/NC(=O)c2nc(-c3ccccc3)n(-c3ccccc3)n2)cc1 17%, O=C(Nc1ccnc(-c2cccnc2)n1)c1ccc(F)cc1 5%, S=c1[nH]nc(C2CCCCC2)n1/N=C/c1ccco1 -1.6%, CCN(CC)c1ccc(NC(=O)COc2ccccc2C#N)cc1S(=O)(=O)Nc1ccccc1OC -5.1%, CSc1cccc(NC(=S)N2CCC(N(C)C3CCCCC3C)CC2)c1 (stereo not given) -2.7%, CC(=O)c1ccc(NC(=S)N2CCN(c3cccc(Cl)c3)CC2)cc1 -6.5%, Cc1nnc(Sc2cc(NCCCO)c([N+](=O)[O-])c3nonc23)s1 31.1%, Cc1cc(Cl)ccc1N=Cc1c(O)n(C)c(=O)n(C)c1=O 9.5%, Oc1ccc(CN2CCN(c3ccccc3)CC2)c2cccnc12 35.3%, C=CCNC(=S)NNC(=O)c1ccc(=O)n(Cc2ccccc2)c1 -1.4%, O=C(Nc1cccc(S(=O)(=O)N2CCOCC2)c1)c1cn(-c2ccccc2)nc1-c1ccc(F)cc1 6.6%, COc1cccc(CNc2ccc(F)c(Cl)c2)c1OC -0.3%, COc1cccc(C(=O)/C=C/c2ccc(N3CCCCC3)c([N+](=O)[O-])c2)c1 14.3%, CCN(CC#CCC(O)(c1ccccc1)C1CCCC1)C(C)C (stereo not given) 7.4%, Cc1occc1C(=O)Nc1nnc(-c2cccs2)s1 6.2%, O=C(Nc1ccc(F)cc1)c1ccc(Cn2cnnn2)cc1 -9.3%, CC(C)(C)c1ccccc1OCCCCCn1ccnc1 14%, CCc1ccccc1NC(=O)c1cc(C2CC2)on1 -4.9%, O=C(CCc1nc2ccccc2[nH]c1=O)OCC(=O)c1ccc(Cl)cc1 2.3%, CCOC(=O)N1CCC(Nc2c(N3CCN(c4cccc(C(F)(F)F)c4)CC3)c(=O)c2=O)CC1 -9.4%, O=C(CN1CCN(c2ccc(F)cc2)CC1)Nc1ccc(-n2cnnn2)cc1 3.3%, Cc1csc(NC(=O)C2CCCN(S(=O)(=O)c3ccc4c(c3)oc(=O)n4C)C2)n1 (stereo not given) 13.4%, CCSc1nnc(N)s1 -0.6%, N/C(=N/O)c1nc(N2CCCCC2)nc(N2CCCCC2)n1 2.2%, CCc1ccc(Nc2cc(C)nc3nc(C)nn23)cc1 -5.4%, Cc1c(C(=O)OC(C)C(C)C[N+](C)(C)C)oc2ccccc12 (stereo not given) 1.7%, Nc1ccc2nn(-c3ccccc3)nc2c1 35.7%, COc1cc(C(=O)O)nc2ccccc12 26.7%, Cc1noc(C)c1C(=O)OCC(=O)NC(=O)NC12CC3CC(CC(C3)C1)C2 -2.2%, [N-]=[N+]=CC(=O)CNC(=O)[C@@H](Cc1ccccc1)N1C(=O)c2ccccc2C1=O -1.7%, COC(=O)c1ccc(C(=O)OC)c(NC(=O)COC(=O)c2ccc(OC)c(OC)c2OC)c1 7.2%, C=CCSc1nnc(C)n1-c1ccc(Cl)cc1 21.9%, COc1ccc2c(c1)CCc1sc(NC(=O)c3ccco3)nc1-2 31.4%, CCn1c(COc2cccc3ccccc23)nnc1SCC(=O)OC1CCCCC1 17.8%, CCN1CCN(C(c2cccs2)C(C)NC(=O)CC(C)C)CC1 (stereo not given) 0.5%, COC(=O)[C@@H](N)Cc1ccc(O)cc1 2.6%, O=C(CCc1ccc(Oc2cc([N+](=O)[O-])cc([N+](=O)[O-])c2)cc1)N1CCCCCC1 5.7%
